7 molecules from PubChem BioAssay (Tox21) can be followed below.

The nature of experiment [1]: Nuclear factor erythroid 2-related factor 2/antioxidant responsive element (Nrf2/ARE) small molecule agonists: luciferase reporter gene qHTS assay in human keratinocytes (AID 1919969). Further: nearly all actives have a fitted effect of over 35% in size. Further: potency means the concentration at half of the fitted maximal effect. A general note: In a reporter assay the amount or activity of a reporter protein is the signal.
For experiment [2], the target named is Gonadotropin-releasing hormone receptor (Homo sapiens) (UniProt P30968). Put plainly: Human gonadotropin-releasing hormone receptor (GnRHR) small molecule agonists, calcium flux assay in GnRHR-HEK293 cells (AID 1920063). Further: nearly all actives have a fitted effect of over 35% in size. A digest of the protocol:
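HEK293 cells stably expressing human GnRHR were plated 18 h at 37 °C, loaded with calcium dye 1 h at 37 °C, then given compound in agonist mode; fluorescence (Ex/Em 480/540) read kinetically for 3 min at 1 s intervals.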
(Calcium assays in cells follow changes in intracellular calcium, usually with a dye or a luminescent sensor.)

The target of experiment [3] is KiSS-1 receptor (Homo sapiens) (UniProt Q969F8). In words: Human kisspeptin (KISS1R) small molecule agonists, calcium flux assay in KISS1R-HEK293 cells (AID 1920064; active means well fitted activation curve with a large enough effect in the repeat runs). A digest of the protocol: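 HEK293 cells stably expressing human KISS1R were plated 18 h at 37 °C, loaded with calcium dye for 1 h at 37 °C, then given compound by pin tool. Fluorescence (Ex/Em 480/540) was read kinetically for 3 min.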

A short description of experiment [4]: G protein-coupled receptor (GPCR) small molecule agonists, calcium flux assay: HEK293 wild type cell line counter screen (AID 1920065). The gist of the method: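 Cells were plated and cultured 18 h at 37 C/5% CO2, then loaded with calcium dye for 1 h at 37 C. Compounds in DMSO were pin-transferred in agonist mode, and fluorescence (Ex/Em 480/540) was read kinetically for 3 min at 1 s intervals.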

Experiment [5] can be described thus: p53 small molecule agonists, cell-based qHTS assay with human liver microsomes (AID 1963577).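 Further: p53 response element beta-lactamase reporter cells with liver microsomes plus NADPH.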 The gist of the method: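 With metabolic activation: human liver microsomes (0.5 mg/mL final) plus NADPH (0.5 mg/mL final) added alongside compounds to p53RE-bla cells; 16 h 37 C exposure; beta-lactamase read by LiveBLAzer fluorescence.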
Background: In qHTS, concentration-response curves come from the screen itself.

Experiment [6] in a line: p53 small molecule agonists, cell-based qHTS assay with rat liver microsomes (AID 1963578). A digest of the protocol: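 Metabolic activation by rat liver microsomes and NADPH, each 0.5 mg/mL final, added right after compounds to p53RE-bla reporter cells (4,000/well, plated 5 h earlier). 16 h at 37 C, then LiveBLAzer substrate for 2 h at room temperature in the dark; fluorescence read-out.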

Experiment [7] in a line: p53 small molecule agonists, cell-based qHTS assay with human liver microsomes: qHTS cell viability counter screen (AID 1963579). Further: nearly all actives have a fitted effect of over 45% in size. A digest of the protocol: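 Metabolic activation used human liver microsomes and NADPH, both 0.5 mg/mL final, over 16 hours at 37 C on p53RE-bla cells (4,000/well). Cytotoxicity measured by CellTiter-Glo luminescence, 30 min at room temperature.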

Experiment [8] in a line: p53 small molecule agonists, cell-based qHTS assay with rat liver microsomes: qHTS cell viability counter screen (AID 1963580). Further: nearly all actives have a fitted effect of over 45% in size. The gist of the method:
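Viability is assessed in parallel with the p53 reporter read: HCT-116 p53RE-bla cells receive compounds plus rat microsomes and NADPH (0.5 mg/mL final apiece), incubate 16 h at 37 C, and then CellTiter-Glo luminescence is recorded.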

Experiment [9] in a line: p53 small molecule agonists, cell-based qHTS assay: qHTS cell viability counter screen (AID 1963581). Further: nearly all actives have a fitted effect of over 45% in size. Further: potency means the concentration at half of the fitted maximal effect. A digest of the protocol:
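p53RE-bla HCT-116 cells were exposed to compounds for 16 h at 37 C; after the beta-lactamase FRET read in the same wells, CellTiter-Glo was added and luminescence (intracellular ATP) read after 30 min at room temperature.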

The target of experiment [10] is 5-hydroxytryptamine receptor 2A (Homo sapiens) (UniProt P28223). Put plainly: 5-hydroxytryptamine receptor 2A (HTR2A) small molecule antagonists, cell-based qHTS assay (AID 1963586). Further: nearly all actives have a fitted effect of over 45% in size. A digest of the protocol: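 Antagonist-mode intracellular calcium assay: DOI (4 nM) added after 5 min compound pre-incubation at room temperature to dye-loaded HTR2A-CHO cells. Fluorescence followed for 3 min, sampled every second.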

For experiment [11] the target is unchanged. In words: 5-hydroxytryptamine receptor 2A (HTR2A) small molecule agonists, cell-based qHTS assay (AID 1963587). Further: nearly all actives have a fitted effect of over 30% in size. The gist of the method:
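CHO cells stably expressing human HTR2A, plated 18 h, loaded with calcium dye 1 h at 37 C. Agonist mode: compounds added and intracellular calcium fluorescence recorded kinetically for 2 min at 1 sec intervals.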

The target of experiment [12] is Muscarinic acetylcholine receptor M1 (Homo sapiens) (UniProt P11229). Put plainly: Cholinergic receptor muscarinic 1 (CHRM1) small molecule antagonists, cell-based qHTS assay (AID 1963588). Further: nearly all actives have a fitted effect of over 40% in size. The gist of the method: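 CHRM1-CHO calcium-flux assay, antagonist mode. Cells were seeded 18 h, dye-loaded 1 h at 37 C and given compound for 5 min at RT, then acetylcholine was added at 50nM. FDSS fluorescence was read 3 min; 15 concentrations, three runs.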

The target is the same in experiment [13]. Put plainly: Cholinergic receptor muscarinic 1 (CHRM1) small molecule agonists, cell-based qHTS assay (AID 1963589). Further: nearly all actives have a fitted effect of over 35% in size. A digest of the protocol: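 CHO cells stably expressing human CHRM1, seeded 18 h at 37 C/5% CO2, dye-loaded 1 h at 37 C, then given compound in agonist mode; intracellular calcium fluorescence read kinetically at 1 s intervals. Fifteen concentrations, three independent runs.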

Experiment [14] can be described thus: cAMP Responsive Elements (CRE) small molecule agonists, cell-based qHTS assay (AID 1963590). The gist of the method: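 CRE-bla HEK 293T cells in DMEM with 10% dialyzed FBS, NEAA, pyruvate and 25 mM HEPES were plated 18 h at 37 C/5% CO2, then exposed to compounds in DMSO for 3 h before LiveBLAzer B/G FRET substrate addition.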
The target of experiment [15] is Beta-2 adrenergic receptor (Homo sapiens) (UniProt P07550). Put plainly: Adrenergic beta2 receptor (ADRB2) small molecule antagonists, cell-based qHTS assay (AID 1963592). Further: series mostly up to about 92 µM; nearly all actives have a fitted effect of over 50% in size. The gist of the method: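 Cells (CHO, stable ADRB2 overexpression) incubated 18-20hr at 37C; compounds added from DMSO; agonist mix (1nM isoproterenol, 100uM IBMX, 25uM Ro-20-1724) added; 0.5hr RT; d2-cAMP and anti-cAMP-cryptate added; 1hr RT; 665/615 nm read.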

For experiment [16] the target is unchanged. Put plainly: Adrenergic beta2 receptor (ADRB2) small molecule agonists, cell-based qHTS assay (AID 1963593).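 Further: CHO cells stably overexpressing human ADRB2.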 The gist of the method:
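CHO cells stably over-expressing ADRB2 were plated overnight at 37C, then dosed with compounds plus a stimulation mix containing 100uM IBMX and 25uM Ro-20-1724 for 0.5hr at room temperature. cAMP was measured by HTRF competition, 1hr.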

Experiment [17] in a line: p53 small molecule agonists, cell-based qHTS assay (AID 1963582; active means well fitted activation curve with a large enough effect in the signal ratio in the repeat runs, not every such curve was filed as active; the % refers to the signal ratio). The gist of the method: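 p53RE-bla beta-lactamase reporter cells rested 5 h at 37 C/5% CO2, then received compounds in DMSO by pin transfer and were incubated 16 h at 37 C. LiveBLAzer B/G FRET substrate was loaded for 2 h at room temperature before fluorescence reading.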
Experiment [18] addresses D(2) dopamine receptor (Homo sapiens) (UniProt P14416). Put plainly: Dopamine D2 receptor (DRD2) small molecule agonists, cell-based qHTS assay (AID 1963594). Further: nearly all actives have a fitted effect of over 35% in size. A digest of the protocol: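 HEK293 cells stably expressing human DRD2, pre-treated with PDE inhibitor Ro20-1724 (0.1 mM final) and compound 10 min at room temperature, then stimulated with NKH477 (200nM […]) for 30 min. cAMP read by HTRF (665/620 nm).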

Experiment [19] in a line: cAMP Responsive Elements (CRE) small molecule antagonists, cell-based qHTS assay (AID 1963591; active means well fitted inhibition curve with a large enough effect in the signal ratio in the repeat runs, not every such curve was filed as active; the % refers to the signal ratio). The gist of the method: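 CRE-bla HEK293T cells were plated 18 h at 37 °C/5% CO2, pinned with compound in DMSO, then stimulated with NKH477 at 0.25 uM final for 3 h. LiveBLAzer B/G FRET substrate was added and plates incubated 2 h at room temperature.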
In experiment [20] the target is D(2) dopamine receptor (Homo sapiens) (UniProt P14416). Put plainly: Dopamine D2 receptor (DRD2) small molecule antagonists, cell-based qHTS assay (AID 1963595; active means well fitted inhibition curve with a large enough effect in the signal ratio in the repeat runs, with a control signal flat; the % refers to the signal ratio). The gist of the method: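 Human DRD2 antagonist qHTS measuring cAMP by HTRF. The cells are exposed to compound for 10 min, then to NKH477 (200 nM) and quinpirole (12 nM) for 30 min at RT, with Ro20-1724 (0.1 mM) present throughout.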

Values without a mark were called inactive. Results filed as inconclusive are left out. The source made the active and inactive calls. Unless noted, the call rests on the fitted dose curve.

Sequence of Beta-2 adrenergic receptor (Homo sapiens) (P07550 whole entry, looked up): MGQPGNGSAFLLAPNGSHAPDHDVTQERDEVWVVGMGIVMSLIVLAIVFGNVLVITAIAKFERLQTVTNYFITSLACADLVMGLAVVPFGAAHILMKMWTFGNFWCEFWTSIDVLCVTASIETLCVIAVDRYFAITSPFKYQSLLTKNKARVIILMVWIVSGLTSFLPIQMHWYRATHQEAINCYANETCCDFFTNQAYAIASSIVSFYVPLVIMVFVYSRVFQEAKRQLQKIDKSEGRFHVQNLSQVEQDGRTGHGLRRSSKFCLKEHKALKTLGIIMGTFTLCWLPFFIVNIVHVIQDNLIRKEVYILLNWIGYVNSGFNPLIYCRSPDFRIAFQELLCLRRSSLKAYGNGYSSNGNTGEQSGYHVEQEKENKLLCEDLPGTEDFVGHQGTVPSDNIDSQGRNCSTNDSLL
Sequence of Gonadotropin-releasing hormone receptor (Homo sapiens) (P30968 whole entry, looked up): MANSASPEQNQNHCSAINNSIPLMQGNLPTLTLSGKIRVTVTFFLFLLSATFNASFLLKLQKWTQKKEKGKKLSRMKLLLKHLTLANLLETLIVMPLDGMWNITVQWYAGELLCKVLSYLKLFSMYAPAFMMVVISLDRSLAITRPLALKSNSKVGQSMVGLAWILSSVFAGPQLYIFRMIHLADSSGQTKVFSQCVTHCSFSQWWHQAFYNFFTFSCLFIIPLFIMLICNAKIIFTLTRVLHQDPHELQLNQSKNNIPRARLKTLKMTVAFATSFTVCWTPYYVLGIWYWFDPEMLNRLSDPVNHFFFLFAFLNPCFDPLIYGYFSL
Sequence of D(2) dopamine receptor (Homo sapiens) (P14416 whole entry, looked up): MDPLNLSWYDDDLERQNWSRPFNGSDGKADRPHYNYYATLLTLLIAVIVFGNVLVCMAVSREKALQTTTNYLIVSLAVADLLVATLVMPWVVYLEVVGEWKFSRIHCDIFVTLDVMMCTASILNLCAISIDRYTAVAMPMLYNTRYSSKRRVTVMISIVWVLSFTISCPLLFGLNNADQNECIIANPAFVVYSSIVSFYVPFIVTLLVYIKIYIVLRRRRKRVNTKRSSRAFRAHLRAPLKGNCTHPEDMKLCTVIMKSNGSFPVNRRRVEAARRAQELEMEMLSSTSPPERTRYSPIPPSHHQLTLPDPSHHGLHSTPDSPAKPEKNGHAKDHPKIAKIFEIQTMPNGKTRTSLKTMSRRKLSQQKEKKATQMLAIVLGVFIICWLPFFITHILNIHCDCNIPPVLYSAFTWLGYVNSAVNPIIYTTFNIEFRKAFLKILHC
Sequence of 5-hydroxytryptamine receptor 2A (Homo sapiens) (P28223 whole entry, looked up): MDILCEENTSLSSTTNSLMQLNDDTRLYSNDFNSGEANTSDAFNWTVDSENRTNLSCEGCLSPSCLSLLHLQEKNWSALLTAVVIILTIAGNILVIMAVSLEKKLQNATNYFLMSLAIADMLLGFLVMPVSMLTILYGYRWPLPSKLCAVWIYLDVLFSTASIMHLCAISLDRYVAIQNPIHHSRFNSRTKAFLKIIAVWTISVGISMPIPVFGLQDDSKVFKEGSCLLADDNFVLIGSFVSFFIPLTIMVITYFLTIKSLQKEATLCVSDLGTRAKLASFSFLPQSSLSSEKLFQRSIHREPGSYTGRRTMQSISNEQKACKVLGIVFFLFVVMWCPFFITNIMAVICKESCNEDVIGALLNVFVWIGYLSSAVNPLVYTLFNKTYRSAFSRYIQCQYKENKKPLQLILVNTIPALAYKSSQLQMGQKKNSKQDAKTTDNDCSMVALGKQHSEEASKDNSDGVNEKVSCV
Sequence of KiSS-1 receptor (Homo sapiens) (Q969F8 whole entry, looked up): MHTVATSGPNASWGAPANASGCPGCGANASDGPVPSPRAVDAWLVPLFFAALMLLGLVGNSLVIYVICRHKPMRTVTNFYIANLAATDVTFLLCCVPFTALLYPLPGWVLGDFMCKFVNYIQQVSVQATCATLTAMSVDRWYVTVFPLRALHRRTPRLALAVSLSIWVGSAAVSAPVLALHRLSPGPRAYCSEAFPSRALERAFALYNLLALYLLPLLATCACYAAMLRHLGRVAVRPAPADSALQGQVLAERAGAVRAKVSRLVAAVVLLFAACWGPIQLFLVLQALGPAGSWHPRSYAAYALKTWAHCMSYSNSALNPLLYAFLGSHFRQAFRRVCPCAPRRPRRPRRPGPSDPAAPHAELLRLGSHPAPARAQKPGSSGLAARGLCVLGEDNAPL
Sequence of Muscarinic acetylcholine receptor M1 (Homo sapiens) (P11229 whole entry, looked up): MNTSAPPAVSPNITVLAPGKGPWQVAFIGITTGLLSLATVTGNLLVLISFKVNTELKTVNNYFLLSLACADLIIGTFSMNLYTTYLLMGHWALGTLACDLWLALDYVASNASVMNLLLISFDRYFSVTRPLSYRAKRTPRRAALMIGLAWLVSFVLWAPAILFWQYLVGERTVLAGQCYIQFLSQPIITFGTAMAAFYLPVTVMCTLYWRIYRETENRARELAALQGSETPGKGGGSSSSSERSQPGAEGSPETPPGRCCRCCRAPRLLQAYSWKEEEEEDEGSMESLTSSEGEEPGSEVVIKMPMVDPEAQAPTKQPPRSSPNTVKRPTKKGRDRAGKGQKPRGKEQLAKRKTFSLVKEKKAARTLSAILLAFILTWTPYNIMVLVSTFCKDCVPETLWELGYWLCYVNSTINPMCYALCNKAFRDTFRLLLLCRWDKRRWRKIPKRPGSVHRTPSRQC

Take `CC(C)c1ccc(C(=O)N=C(N)N)cc1S(C)(=O)=O`: the Potency result in experiment [1], in experiment [2], in [5], in experiment [6], in experiment [7] and in [8] was “inactive” in each case. Moreover, the Potency entry in [9], in [10], in experiment [11], in experiment [12], in [13] and in experiment [14] was “inactive” in each case. The Potency result in experiment [15] and in experiment [16] was “inactive” in each case. Also, the outcome in experiment [3] and in [4] was inactive.
In the case of `CCCN(CCC)c1c([N+](=O)[O-])cc(C(F)(F)F)c(N)c1[N+](=O)[O-]`, the Potency result in [1], in experiment [2], in [5], in experiment [6], in experiment [7] and in experiment [17] was “inactive” in each case. In addition, the Potency entry in [11], in experiment [13], in [15], in experiment [16] and in [18] was “inactive” in each case. The outcome in experiment [3] and in [4] was inactive. In addition, the Potency in experiment [9] was 18.2 µM (active).
As to `CC(C)=CCC[C@H](C)CCO`, the Potency entry in [1], in experiment [2], in experiment [5], in experiment [6], in [8] and in experiment [9] was “inactive” throughout. Moreover, the Potency result in experiment [17], in [10], in [11], in experiment [12], in experiment [13] and in experiment [14] was “inactive” each time. For the same molecule, the Potency result in experiment [19], in experiment [18] and in [20] was “inactive” each time. Moreover, the result in experiment [3] and in experiment [4] was inactive.
Consider `CC1=C(C)C(=O)C(CCCCC#CCCCC#CCO)=C(C)C1=O`, for which, in experiment [1], the Potency is 29.8 µM (active). For the same molecule, the Potency entry in experiment [2], in experiment [5], in [6], in experiment [8], in experiment [9] and in experiment [10] was “inactive” in each case. Further, the Potency entry in [11], in [12], in experiment [13], in [19], in experiment [15] and in experiment [18] was “inactive” in each case. For the same molecule, the outcome in experiment [3] and in experiment [4] was inactive.
For the molecule `O=C(c1ccccc1)c1ccc(Cl)cc1`, the Potency in experiment [1] was 61.1 µM (active). Moreover, the Potency entry in experiment [2], in [5], in experiment [6], in experiment [7], in experiment [9] and in [11] was “inactive” in each case. In addition, the Potency result in experiment [12], in experiment [13], in experiment [19], in experiment [15], in experiment [18] and in experiment [20] was “inactive” in each case. The outcome in experiment [3] and in [4] was inactive.
Turning to `Nc1cccc2c(=O)[nH][nH]c(=O)c12`, the Potency result in [1], in experiment [2], in experiment [6], in experiment [7], in experiment [8] and in experiment [9] was “inactive” each time. Besides, the Potency result in experiment [17], in [11], in experiment [12], in [13], in [19] and in experiment [15] was “inactive” each time. Further, the Potency result in experiment [18] and in experiment [20] was “inactive” throughout. For the same molecule, the outcome in experiment [3] and in [4] was inactive.
In the case of `CCOC(=O)c1ccc(I)cc1`, the Potency result in experiment [1], in experiment [2], in experiment [6], in experiment [7], in [8] and in experiment [9] was “inactive” each time. For the same molecule, the Potency entry in experiment [17], in experiment [11], in [12], in experiment [13], in experiment [14] and in experiment [19] was “inactive” throughout. Further, the Potency result in experiment [15], in experiment [18] and in experiment [20] was “inactive” throughout. The outcome in experiment [3] and in experiment [4] was inactive.
